Sampled rows, rich in hits. Any-hit rate of the full collection: about 1.9%.
PG9 Ab binder = binders of HIV-1 gp120 antibody PG9, primary screen, biochemical, TR-FRET. HIV-1 gp120 / PG9 antibody interaction. TR-FRET gp120-PG9 antibody binding. inhibition, % at 6.7 µM. hit rate 0.43% among 360,000. AID 624416, 2012; in the data active = inhibition above about 8.5%
ZTA DNA inh = counter-screen for EBNA-1 inhibitors: inhibitors of Epstein-Barr virus ZTA | ZTA-DNA binding, fluorescence polarization | hit rate 0.15% among 320,000 | P03206 | inhibition, % at 11 µM; in the data active = inhibition above about 33%
aDG glyco act = activators of alpha-DG glycosylation, primary screen, uHTS, Pro5-aDG cells, AlphaScreen. activation, % at 10 µM. hit rate 0.22% among 360,000. alpha-DG glycosylation AlphaScreen (IIH6); 0% Pro5, 100% B10-LARGE cell signal;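 active = activation of at least 8% versus controls, or a plate z-score of at least 8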;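 note: Pro5 are CHO cells carrying HIG-tagged alpha-DG that lacks glycosylation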
NCF1 inh = p47phox/p22phox peptide binding inhibitors, primary screen, biochemical, uHTS, NADPH oxidase regulatory subunit; Neutrophil cytosol factor 1 (Homo sapiens), P14598; fluorescence polarization, 2 h; inhibition, % at 24.7 µM; hit rate 0.53% among 220,000; AID 1274, 2008;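 active = inhibition above about 30%, limit read from the data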;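 note: 0% = p47phox with labelled peptide and 100% = labelled peptide alone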
Rev-erbA mod = modulators of Rev-erb alpha DNA binding, primary screen, biochemical, FITC-DNA, fluorescence polarization, uHTS; Nuclear receptor subfamily 1 group D member 1 (Homo sapiens), P20393; Rev-erbα–FITC-DNA binding, 90 min; hit rate 0.79% among 370,000; activity, % at 10 µM;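 active = activity above about 14%, limit read from the data; passing the limit was not always enough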;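 note: 0% = DMSO wells with 35 nM protein and 100% = DMSO wells with 750 nM protein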
Target sequence (P20393 whole entry, looked up): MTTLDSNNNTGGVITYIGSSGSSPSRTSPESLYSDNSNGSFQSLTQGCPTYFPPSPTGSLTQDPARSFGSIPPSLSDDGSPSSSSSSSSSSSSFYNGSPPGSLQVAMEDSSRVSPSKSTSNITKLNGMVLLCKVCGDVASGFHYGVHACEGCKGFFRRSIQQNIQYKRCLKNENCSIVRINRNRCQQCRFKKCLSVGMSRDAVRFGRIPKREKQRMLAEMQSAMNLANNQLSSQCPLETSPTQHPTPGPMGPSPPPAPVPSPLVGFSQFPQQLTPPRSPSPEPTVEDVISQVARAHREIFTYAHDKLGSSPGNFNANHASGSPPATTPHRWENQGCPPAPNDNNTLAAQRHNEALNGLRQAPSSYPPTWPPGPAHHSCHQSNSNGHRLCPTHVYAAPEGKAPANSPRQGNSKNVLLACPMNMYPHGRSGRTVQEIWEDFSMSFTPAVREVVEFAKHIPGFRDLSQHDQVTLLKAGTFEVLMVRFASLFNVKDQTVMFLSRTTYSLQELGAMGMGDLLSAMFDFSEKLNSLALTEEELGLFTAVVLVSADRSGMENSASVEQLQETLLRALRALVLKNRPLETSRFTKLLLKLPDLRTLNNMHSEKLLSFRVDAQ
EBNA-1 inhibitor = EBNA-1 DNA-binding inhibitors, primary screen, biochemical, fluorescence polarization. inhibition, % at 14.8 µM. hit rate 0.34% among 300,000; in the data active = inhibition above about 28%
NR1D1 mod conf = modulators of Rev-erb alpha DNA binding, confirmation, biochemical, FITC-DNA, fluorescence polarization, single point | shares compounds with Rev-erbA mod | 90 min | activation, % at 25 µM | hit rate 61% among 3,000;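 active = activation at or above a set limit, or at least 3 SD above the negative control mean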;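 note: 0% = 35 nM protein with DMSO and 100% = 750 nM protein high control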
RORg DNA counter = modulation of RORgamma DNA binding, dose response, counter-screen for Rev-erb alpha modulator project, biochemical, fluorescence polarization, FITC-DNA; shares compounds with Rev-erbA mod; purified RORgamma protein-FITC-DNA binding; IC50, µM; hit rate 8% among 910; AID 1259320, 2017;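 active = Compounds whose fitted half-maximal concentration for disrupting protein-DNA binding is below 10 micromolar; the record names Rev-erb in its text, so the target is in doubt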
* = called active by the depositor; · = no result shown.

SMILES | PG9 Ab binder | ZTA DNA inh | aDG glyco act | NCF1 inh | Rev-erbA mod | EBNA-1 inhibitor | NR1D1 mod conf | others
O=C(Cn1c(=S)[nH]c2ccccc2c1=O)N1CCN(c2ccccc2)CC1 | 0 | -3 | 0 | 1 | 40* | -2 | 24*
O=C(Nc1cccc(-c2nc3ncccc3o2)c1)c1sc2cc(Cl)ccc2c1Cl | -1 | -6 | 0 | -4 | 31* | -3 | 17*
Cc1ccc(NC(=O)Nn2cnnc2)cc1Cl | 0 | 8 | 0 | · | 5 | 6 | ·
Cc1cc(N2C(=O)C(O)=C(C(=O)c3ccc(C)o3)C2c2cccc(Oc3ccccc3)c2)no1 (stereo not given) | 7 | -4 | 0 | · | -5 | -4 | ·
O=C(Nc1ccc(Cl)cc1)O[C@@H]1CC[C@@]23CCCN2C(=O)CCC[C@H]3C1 | · | · | · | · | 2 | · | ·
CCOc1ccc(NC(=O)CNC(=O)c2nn(-c3ccc(OC)cc3)c(=O)c3ccccc23)cc1 | 4 | 19 | 0 | · | 32* | -11 | 11
Cc1cc(C)cc(NC(=O)N2CCC(c3nc4ccc(Cl)cc4[nH]3)CC2)c1 | · | · | · | · | 1 | · | ·
CN(C(=O)COc1cc(=O)n(C)c2ccccc12)c1ccc(Cl)cc1 | 1 | 3 | 0 | -9 | 2 | -4 | ·
CC(=O)N1CCN(c2ccc([N+](=O)[O-])cc2)CC1 | -2 | -5 | 0 | 2 | 9 | 5 | ·
CCOCCCNc1nc2c(C)cccn2c(=O)c1/C=C1\SC(=S)N(C(C)CC)C1=O (stereo not given) | -3 | 11 | 0 | -40 | 23* | 9 | 16
COc1ccc2c(c1)c(=O)c(C(=O)c1ccc(C)cc1)cn2CC(=O)Nc1ccc(F)cc1 | -2 | -14 | 0 | -23 | 17 | 0 | ·
O=S(=O)(O)c1ccccc1O | · | · | · | · | -3 | · | ·
COc1ccc(C(C(=O)NC2CCCCC2)N(Cc2ccco2)C(=O)CNC(=O)c2ccco2)cc1 (stereo not given) | 0 | 8 | 1 | -2 | -1 | 8 | ·
COc1cc(NC(=O)c2ccccc2)c(OC)cc1NC(=O)Cc1ccc(F)cc1 | 0 | 14 | 0 | · | 2 | -6 | ·
COCCCn1c(C(=O)NCCC2=CCCCC2)cc2c(=O)n3cccc(C)c3nc21 | 1 | 8 | 0 | · | 62* | 3 | 40* | RORg DNA counter=>40
CC(=O)[C@@]1(O)Cc2c(O)c3c(c(O)c2[C@H](O[C@H]2C[C@H](N)[C@H](O)[C@H](C)O2)C1)C(=O)c1ccccc1C3=O | -6 | · | -1 | · | 24* | · | 11*
O=C(Nc1nnc(-c2ccc(F)cc2)s1)C1CCN(S(=O)(=O)c2ccc(Cl)cc2)CC1 | -1 | 14 | 0 | 3 | 121* | 7 | 14
CCCSCCCNC(=O)Cn1c(=O)c2cccn2c2ccccc21 | -1 | 17 | 0 | · | 0 | 7 | ·
COC(=O)[C@]12C[C@H](CC(=O)N3CCCC3)C(=O)N(Cc3ccc(Cl)cc3Cl)C1=C[C@H](C(C)(C)C)O[C@@H]2C | · | · | · | · | 1 | · | ·
COc1ccc(C(=O)/C=C/C(=O)N(CC(=O)NC2CCCCC2)CC2CCCO2)c(O)c1 (stereo not given) | 1 | -4 | 0 | -4 | -1 | -2 | ·
COc1cc2nc(-c3ccccc3)nc(N3CCCC3)c2cc1OC | -3 | · | · | -8 | 42* | · | 25*
CCOC(=O)N1CCC(NC(=O)c2cc3c(-c4ccc(Cl)cc4)nn(C)c3s2)CC1 | -1 | -6 | 0 | -1 | 20* | -5 | 19*
Cc1cccc(Cl)c1NC(=O)N(C)c1ccccc1 | 3 | · | · | · | 16* | · | 1
O=S(=O)([N-]c1nc2ccccc2nc1-n1cc[n+](Cc2ccccc2)c1)c1ccc(Br)cc1 | -1 | 0 | 0 | -40 | 67* | 6 | 46* | RORg DNA counter=5*
CCOc1cccc2cc(C(N)=O)c(=NCc3ccccc3)oc12 | -3 | 13 | 0 | -74 | 48* | 3 | 17*
SMILES | PG9 Ab binder | ZTA DNA inh | aDG glyco act | NCF1 inh | Rev-erbA mod | EBNA-1 inhibitor | NR1D1 mod conf | others
CCC(CO)Nc1cccc2c1S(=O)(=O)N(Cc1cn(Cc3cccc(C(F)(F)F)c3)nn1)Cc1ccccc1O2 (stereo not given) | · | · | · | · | 5 | · | ·
O=C(NCc1cccs1)C1CCCN(S(=O)(=O)c2ccccc2)C1 (stereo not given) | · | · | · | · | 4 | · | ·
O=C(Nc1nnc(-c2ccccc2F)s1)C1CCN(S(=O)(=O)c2ccc(Cl)cc2)CC1 | -2 | 1 | 0 | -3 | 33* | -10 | 7
O=C(NC1CCCCN(Cc2cccc(C(F)(F)F)c2)C1=O)c1ccc(F)c(F)c1 (stereo not given) | · | · | · | · | 5 | · | ·
C=CCN1C(=O)[C@@H](CC(=O)NCCC(C)C)[C@]2(C(=O)OCC)CCCCC/C=C/12 | · | · | · | · | 1 | · | ·
Cc1ccc(-c2nnn3c2nc(NCCc2ccc(S(N)(=O)=O)cc2)c2ccccc23)cc1 | 4 | 1 | 0 | -1 | 48* | 15 | 30*
COC(=O)Cn1cc(/C=C/c2cc[n+](C)cc2)c2ccccc21 | -3 | -26 | 0 | · | 55* | -2 | 63* | RORg DNA counter=>40
COc1ccc(C=Nn2c(-c3n[nH]c4c3CCC4)n[nH]c2=S)cc1OCc1ccccc1 | · | · | · | · | 1 | · | ·
CCOC(=O)c1cc2c(nc1NC(=S)NCc1ccccc1)CCCC2 | 0 | -2 | 0 | -7 | 38* | 8 | 23*
O=C(OC12CCCN(C1)/C(=C/c1ccncc1)C2)c1ccco1 (stereo not given) | · | · | · | · | 2 | · | ·
CCc1ccc(C2c3[nH]c4ccccc4c3CCN2C(=O)CNC(N)=O)cc1 (stereo not given) | 1 | 8 | 0 | -2 | -4 | -1 | ·
Clc1ccc(-c2nnc3n2N=C(c2ccc(-c4ccccc4)cc2)CS3)cc1 | · | · | · | · | -5 | · | ·
Cc1ccc(C(=O)Nc2nnc(-c3ccc(C(C)(C)C)cc3)s2)cc1 | -1 | 3 | 0 | 0 | 26* | -7 | 3
COc1cc2c3nnc(-c4ccccc4)c-3cn(Cc3ccc(F)cc3)c2cc1OC | 0 | -17 | 0 | -27 | 23* | -20 | 0
Cc1ccccc1C(=O)NNC(=O)c1cccc([N+](=O)[O-])c1 | 0 | 5 | 0 | 7 | -2 | -1 | ·
COc1ccc(-n2c(COc3ccc(Cl)cc3)nnc2SCC(=O)c2ccc(-c3ccccc3)cc2)cc1 | · | · | · | · | 22* | · | 2
CC(C)(C)N1Cc2nnn(CC3CCCCC3)c2-c2cc(F)ccc2S1(=O)=O | · | · | · | · | -1 | · | ·
CCN1C(=O)CSC1=NC12CC3CC(CC(C3)C1)C2 | 0 | 2 | 0 | -15 | 49* | -1 | 58* | RORg DNA counter=>40
O=C(NCCc1c[nH]c2ccccc12)OCc1cn(Cc2ccccc2Cl)nn1 | · | · | · | · | 3 | · | ·

High-throughput results: PubChem, several laboratories
